The values below come from PubChem BioAssay (NCATS).

Values without a mark were called inactive. Results filed as inconclusive are left out. The source made the active and inactive calls. Unless noted, calls come from the whole dose curve; as a rule, active = well fitted curve in either direction with a large enough effect (not every such curve was filed as active); inconclusive = small, poorly fitted or top-dose-only effect, or another doubt; inactive = flat fitted curve, though single readings scatter. Bounds are passed on as bounds.

Assay [1] concerns the target Lysosomal acid glucosylceramidase (Homo sapiens) (UniProt P04062). The assay can be described thus: Glucocerebrosidase-p2 (AID 348; in the data active = potency below about 10 µM; note: potency is the fitted concentration of half-maximal effect). As to conditions: purified GBA, blue fluorogenic substrate, 40 min. In outline:
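Normal human glucocerebrosidase (0.2 nM) with blue fluorogenic substrate (80 uM final) in citrate/phosphate pH 5.9 with 10mM sodium taurocholate, 0.01% tween-20; 40 min RT, NaOH/glycine stop; fluorescence Ex 365/Em 440; AC50 from a titration from 0.6 nM upwards.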

The nature of assay [2]: AP1 Signaling Pathway (AID 357).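 Note: ME-180 reporter cells stimulated with EGF at its EC50 level; % is set by controls: 0 for no effect and ±100 for the full control effect.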 As to conditions: ME-180 AP-1-bla reporter, EGF-induced, beta-lactamase ratio, 5 h; at 7.69 µM (top of the series) unless noted. Summed up: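 First, ME-180 AP-1-bla cells were cultured overnight at 37 °C in low-serum Opti-MEM. Next, titrated compounds with EC50 EGF were incubated 5 hours. Finally, CCF4 was added for 2.5 hours and the 460/530 nm ratio recorded.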

In assay [3] the target is Cytochrome P450 1A2 (Homo sapiens) (UniProt P05177). The experiment in a line: p450-cyp1a2 (AID 410; calls by dose curve; note: potency is the fitted concentration of half-maximal effect). The conditions noted are these: recombinant CYP1A2, luciferin-ME demethylation, luminescence; series mostly up to 57 µM. Summed up: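 O-Demethylation of luciferin 6' methyl ether by human CYP1A2 is monitored as luciferase luminescence. Substrate sits at Km (100uM); enzyme is 20nM. Values are scaled to 57 uM furafylline as maximal inhibition.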

A short description of assay [4]: NFAT Signaling Pathway (AID 444).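 Note: carbachol stimulus at about its EC50 of 1 µM final; % is set by controls: 0 for no effect and ±100 for the full control effect.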 As to conditions: Jurkat NFAT-bla M1, carbachol, beta-lactamase ratio, 5 h; at 7.69 µM (top of the series) unless noted. In outline: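 Read-out: CCF4 FRET ratio (460 nm/530 nm) after 1 h RT dye loading, used for %activity and AC50 from titration series. Cells: Jurkat NFAT-β-lactamase/M1 line, treated with compound plus 1 uM carbachol for 5 h, 37 °C.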

The nature of assay [5]: Stat Signaling Pathway (AID 446).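 Note: ME-180 cervical cancer cells given 40 pM IL-6 alongside compound; SIE-controlled beta-lactamase reporter measured as 460/530 nm FRET emission ratio; % is set by controls: 0 for no effect and ±100 for the full control effect.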 As to conditions: ME-180 SIE beta-lactamase reporter, IL-6 stimulated, 5 h; at 7.69 µM (top of the series) unless noted. In outline: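 Normalization used AC90 stimulation (300 pM IL-6) and AC90 inhibition (125 nM pan-JAK inhibitor at 40 pM IL-6). The underlying signal is SIE-driven beta-lactamase in ME-180 cells after 5 h IL-6 exposure with compound.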

Assay [6] addresses Glucocorticoid receptor (Homo sapiens) (UniProt P04150). The assay can be described thus: GR-EFC Redistribution (AID 451; calls by dose curve; note: potency is the fitted concentration of half-maximal effect). The conditions noted are these: CHO-K1 GR-EFC translocation, beta-gal luminescence, 2 h. In outline:
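Translocation of GR-ED fusion to nuclear EA restores b-gal, read by luminescence after 1 h room-temperature detection. Engineered CHO-K1 biosensor cells, 1,000/well, exposed 2 h at 37 C to titrations up to 46 uM final.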

Assay [7] has as its target Mitogen-activated protein kinase 10 (Mus musculus) (UniProt Q61831). The assay can be described thus: JNK3 AlphaScreen Assay (AID 530).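 Note: kinase came from lysate of stimulated human HepG2 cells; signal reports phosphorylation of biotinylated GST-cJun 1-79 at Ser73 with 10 µM ATP; % is set by controls: 0 for no effect and ±100 for the full control effect.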 As to conditions: JNK3 lysate, c-Jun phosphorylation; series mostly up to 57.1 µM. In outline:
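qHTS titrations with 15 min compound pre-incubation before adding ATP (10 uM final). Read-out: AlphaScreen of Ser73-phosphorylated biotin-GST-cJun using HepG2 lysate JNK3 activated by IL-1β and TNFα.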
In general terms: In Alpha technology, singlet oxygen from a donor bead excites a nearby acceptor bead.

In assay [8] the target is 3',5'-cyclic-AMP phosphodiesterase 4B (Homo sapiens) (UniProt Q07343). The experiment in a line: qHTS Assay for Inhibitors of PDE-IV (AID 607; active = well fitted activation curve with a large enough effect in the main read-out, with a control signal flat, not every such curve was filed as active; note: % of control where 0% means no effect). As to conditions: HEK293 ACTOne CNG channel cells, membrane potential fluorescence; series mostly up to 22.9 µM. Summed up: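 HEK293 ACTOne cells with CNG channel (1000/well), endogenous PDE4; membrane potential dye, compounds up to 22.9 uM final. Fluorescence Ex 535/Em 590; RO 20-1724 (100 uM final) as reference.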

Assay [9] has as its target Cytochrome P450 3A4 (Homo sapiens) (UniProt P08684). The experiment in a line: qHTS Assay for Activators of Cytochrome P450 3A4 (AID 885; active = well fitted curve in the direction sought with a large enough effect; an effect the other way counts as inactive or inconclusive; note: nearly all actives have a fitted effect of over 65% in size; note: potency is the fitted concentration of half-maximal effect). The conditions noted are these: recombinant CYP3A4, Luciferin-PPXE luminescence, 60 min; series mostly up to 57.1 µM. Summed up:
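Human CYP3A4 dealkylates Luciferin-PPXE to luciferin, which luciferase detection converts to light. Substrate was at its KM (25uM), buffer 200mM KPO4, reaction 60 min at RT.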

The nature of assay [10]: Primary qHTS for small molecule stabilizers of the endoplasmic reticulum resident proteome: Secreted ER Calcium Modulated Protein (SERCaMP) assay (AID 1508630; active = well fitted curve in the direction sought with a large enough effect; an effect the other way counts as inactive or inconclusive; note: % is set by controls: 0 for no effect and ±100 for the full control effect). The conditions noted are these: SH-SY5Y GLuc-SERCaMP (Gaussia luciferase released on ER calcium loss) secretion, thapsigargin, luminescence; series mostly up to 38.4 µM. In outline:
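The SH-SY5Y reporter protocol was run at 3 concentrations up to 38.3 uM (primary) or 11 concentrations (follow-up): 16 h compound, 100 nM thapsigargin for 4 h, then extracellular luciferase luminescence.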
(In qHTS, concentration-response curves come from the screen itself.)

For assay [11], the target named is Cytochrome P450 3A4 (Homo sapiens) (UniProt P08684). The assay can be described thus: qHTS Assay for Inhibitors and Substrates of Cytochrome P450 3A4 (AID 884; active = well fitted curve in the direction sought with a large enough effect; an effect the other way counts as inactive or inconclusive; note: nearly all actives have a fitted effect of over 50% in size; note: potency is the fitted concentration of half-maximal effect). As to conditions: recombinant CYP3A4, Luciferin-PPXE luminescence; series mostly up to 57.1 µM. Summed up: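 Luminescent readout of luciferin produced by CYP3A4 (20 nM) dealkylation of Luciferin-PPXE, 25 uM (its KM). NADPH-driven reaction ran 60 min at RT after 10 min compound preincubation; data scaled to 57 uM ketoconazole as 100% inhibition.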

For assay [12], the target named is Cytochrome P450 2D6 (Homo sapiens) (UniProt P10635). The assay can be described thus: qHTS Assay for Inhibitors and Substrates of Cytochrome P450 2D6 (AID 891; active = well fitted curve in the direction sought with a large enough effect; an effect the other way counts as inactive or inconclusive;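 note: luciferin methyl ether substrate demethylated by CYP2D6 with NADPH regeneration; % is set by controls: 0 for no effect and ±100 for the full control effect; nearly all actives have a fitted effect of over 60% in size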). The conditions noted are these: recombinant CYP2D6, luciferin-ME EGE luminescence; series mostly up to 57.1 µM. Summed up:
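Luminescent read-out of luciferin formed by 5 nM human CYP2D6 demethylating 30 uM Luciferin-ME EGE (Km level) over 60 min at room temperature after NADPH regeneration addition. Data normalized to full inhibition by 1.43 uM quinidine.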

Assay [13] has as its target Cytochrome P450 2C19 (Homo sapiens) (UniProt P33261). The experiment in a line: qHTS Assay for Inhibitors and Substrates of Cytochrome P450 2C19 (AID 899; active = well fitted curve in the direction sought with a large enough effect; an effect the other way counts as inactive or inconclusive; note: % is set by controls: 0 for no effect and ±100 for the full control effect; nearly all actives have a fitted effect of over 60% in size). As to conditions: recombinant CYP2C19, luciferin-H EGE luminescence; series mostly up to 57.1 µM. In outline:
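Luminescence readout of luciferin formed from 10uM Luciferin-H EGE (KM level) by 5 nM CYP2C19 in 50mM KPO4. 60 min NADPH-driven reaction at 37C after 10 min compound preincubation; data scaled to 57uM ketoconazole inhibition.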

Assay [14] is described as follows: qHTS Assay for Identification of Small Molecule Agonists for Hypoxia Response Element Signaling Pathway (AID 914; active = well fitted activation curve with a large enough effect in the signal ratio, with a control signal flat, not every such curve was filed as active; the % refers to the signal ratio; note: % of control where 0% means no effect). As to conditions: ME-180 (cervical carcinoma) HRE-bla reporter, beta-lactamase ratio, CoCl2, 17 h; activation: hits give high values. Summed up:
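qHTS titration; ME-180 HRE-bla cells; EC50 CoCl2 co-treatment, 17 h at 37 degrees Celsius; CCF4 dye, ex 405nm, em 460nm and 530nm; %Activity from ratio; AC50.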

Chain of 3',5'-cyclic-AMP phosphodiesterase 4B (Homo sapiens) (Q07343 whole entry, looked up): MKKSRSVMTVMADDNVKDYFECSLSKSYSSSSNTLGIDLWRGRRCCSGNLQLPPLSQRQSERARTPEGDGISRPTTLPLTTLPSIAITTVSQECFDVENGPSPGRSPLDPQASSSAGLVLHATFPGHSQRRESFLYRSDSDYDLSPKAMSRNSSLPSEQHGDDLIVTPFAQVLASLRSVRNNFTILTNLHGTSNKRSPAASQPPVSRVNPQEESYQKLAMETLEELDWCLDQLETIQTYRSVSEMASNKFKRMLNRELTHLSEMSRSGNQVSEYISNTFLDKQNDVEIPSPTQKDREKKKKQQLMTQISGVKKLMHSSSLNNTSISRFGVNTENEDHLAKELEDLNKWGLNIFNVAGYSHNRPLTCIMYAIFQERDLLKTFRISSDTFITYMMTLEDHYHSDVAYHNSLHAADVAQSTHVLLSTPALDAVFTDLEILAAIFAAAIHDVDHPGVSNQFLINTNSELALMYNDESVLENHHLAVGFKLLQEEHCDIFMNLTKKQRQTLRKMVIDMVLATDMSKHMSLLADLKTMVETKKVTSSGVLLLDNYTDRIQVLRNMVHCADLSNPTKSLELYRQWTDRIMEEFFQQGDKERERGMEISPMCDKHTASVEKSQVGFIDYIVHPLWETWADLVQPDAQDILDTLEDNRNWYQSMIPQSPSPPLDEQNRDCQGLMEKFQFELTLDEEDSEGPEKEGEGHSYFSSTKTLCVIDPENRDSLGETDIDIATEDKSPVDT
Chain of Lysosomal acid glucosylceramidase (Homo sapiens) (P04062 whole entry, looked up): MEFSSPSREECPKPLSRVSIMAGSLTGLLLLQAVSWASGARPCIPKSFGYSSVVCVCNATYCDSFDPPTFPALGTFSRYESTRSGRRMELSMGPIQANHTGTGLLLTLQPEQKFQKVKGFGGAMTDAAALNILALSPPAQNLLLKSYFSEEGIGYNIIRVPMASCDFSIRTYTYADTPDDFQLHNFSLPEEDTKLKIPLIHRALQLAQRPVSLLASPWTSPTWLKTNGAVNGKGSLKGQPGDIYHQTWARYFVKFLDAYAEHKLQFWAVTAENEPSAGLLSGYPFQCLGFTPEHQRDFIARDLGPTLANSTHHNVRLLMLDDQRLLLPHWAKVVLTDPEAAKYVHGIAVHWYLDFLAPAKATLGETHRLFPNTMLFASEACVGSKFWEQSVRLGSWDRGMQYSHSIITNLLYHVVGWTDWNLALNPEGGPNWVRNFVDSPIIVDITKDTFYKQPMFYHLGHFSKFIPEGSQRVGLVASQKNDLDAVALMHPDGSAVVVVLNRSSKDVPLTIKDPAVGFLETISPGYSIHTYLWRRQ
Chain of Cytochrome P450 3A4 (Homo sapiens) (P08684 whole entry, looked up): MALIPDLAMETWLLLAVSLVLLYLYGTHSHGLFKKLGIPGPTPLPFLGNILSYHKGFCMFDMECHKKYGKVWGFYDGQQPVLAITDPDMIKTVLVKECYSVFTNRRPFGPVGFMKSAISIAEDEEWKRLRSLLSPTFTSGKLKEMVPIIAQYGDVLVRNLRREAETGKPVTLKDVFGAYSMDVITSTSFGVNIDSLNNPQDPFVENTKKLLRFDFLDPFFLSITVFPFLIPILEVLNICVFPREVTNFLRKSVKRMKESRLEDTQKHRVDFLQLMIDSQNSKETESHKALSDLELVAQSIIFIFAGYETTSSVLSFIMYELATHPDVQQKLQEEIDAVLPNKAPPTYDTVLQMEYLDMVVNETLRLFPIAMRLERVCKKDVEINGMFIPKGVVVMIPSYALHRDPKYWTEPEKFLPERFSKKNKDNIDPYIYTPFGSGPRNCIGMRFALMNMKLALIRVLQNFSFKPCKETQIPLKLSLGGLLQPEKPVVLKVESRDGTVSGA
Chain of Glucocorticoid receptor (Homo sapiens) (P04150 whole entry, looked up, the tested form may be a part): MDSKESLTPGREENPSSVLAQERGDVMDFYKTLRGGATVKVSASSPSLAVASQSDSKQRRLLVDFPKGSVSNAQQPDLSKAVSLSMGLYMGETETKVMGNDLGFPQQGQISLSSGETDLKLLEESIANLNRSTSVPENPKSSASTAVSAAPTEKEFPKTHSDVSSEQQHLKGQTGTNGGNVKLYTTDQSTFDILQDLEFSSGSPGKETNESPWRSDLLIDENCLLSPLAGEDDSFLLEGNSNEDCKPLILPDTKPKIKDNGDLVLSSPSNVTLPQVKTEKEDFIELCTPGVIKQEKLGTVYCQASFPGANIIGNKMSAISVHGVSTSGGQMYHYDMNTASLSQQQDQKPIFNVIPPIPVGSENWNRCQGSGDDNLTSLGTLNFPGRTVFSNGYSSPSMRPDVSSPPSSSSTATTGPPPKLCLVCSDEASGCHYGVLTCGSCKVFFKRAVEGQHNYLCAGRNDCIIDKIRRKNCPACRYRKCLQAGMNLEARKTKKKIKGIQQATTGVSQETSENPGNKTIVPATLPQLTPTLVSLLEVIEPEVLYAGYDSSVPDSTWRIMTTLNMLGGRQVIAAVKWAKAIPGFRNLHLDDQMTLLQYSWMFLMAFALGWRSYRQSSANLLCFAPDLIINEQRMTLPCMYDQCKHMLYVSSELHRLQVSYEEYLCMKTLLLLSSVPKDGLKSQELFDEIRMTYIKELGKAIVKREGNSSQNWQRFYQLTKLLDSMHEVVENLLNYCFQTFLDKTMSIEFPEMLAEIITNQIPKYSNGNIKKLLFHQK
Chain of Cytochrome P450 1A2 (Homo sapiens) (P05177 whole entry, looked up): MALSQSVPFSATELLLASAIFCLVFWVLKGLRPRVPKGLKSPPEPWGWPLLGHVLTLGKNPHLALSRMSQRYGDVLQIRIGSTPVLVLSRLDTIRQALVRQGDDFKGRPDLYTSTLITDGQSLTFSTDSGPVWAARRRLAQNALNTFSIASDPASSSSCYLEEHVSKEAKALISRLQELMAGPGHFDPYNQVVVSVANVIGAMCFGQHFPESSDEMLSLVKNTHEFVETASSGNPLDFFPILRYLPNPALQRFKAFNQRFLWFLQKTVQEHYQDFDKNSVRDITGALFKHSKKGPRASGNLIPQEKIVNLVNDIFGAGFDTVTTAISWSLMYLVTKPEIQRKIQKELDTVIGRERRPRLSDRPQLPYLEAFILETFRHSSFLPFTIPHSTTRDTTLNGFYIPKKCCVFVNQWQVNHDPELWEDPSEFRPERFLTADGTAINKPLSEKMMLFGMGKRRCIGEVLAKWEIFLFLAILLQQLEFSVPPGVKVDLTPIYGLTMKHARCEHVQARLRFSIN
Chain of Cytochrome P450 2D6 (Homo sapiens) (P10635 whole entry, looked up): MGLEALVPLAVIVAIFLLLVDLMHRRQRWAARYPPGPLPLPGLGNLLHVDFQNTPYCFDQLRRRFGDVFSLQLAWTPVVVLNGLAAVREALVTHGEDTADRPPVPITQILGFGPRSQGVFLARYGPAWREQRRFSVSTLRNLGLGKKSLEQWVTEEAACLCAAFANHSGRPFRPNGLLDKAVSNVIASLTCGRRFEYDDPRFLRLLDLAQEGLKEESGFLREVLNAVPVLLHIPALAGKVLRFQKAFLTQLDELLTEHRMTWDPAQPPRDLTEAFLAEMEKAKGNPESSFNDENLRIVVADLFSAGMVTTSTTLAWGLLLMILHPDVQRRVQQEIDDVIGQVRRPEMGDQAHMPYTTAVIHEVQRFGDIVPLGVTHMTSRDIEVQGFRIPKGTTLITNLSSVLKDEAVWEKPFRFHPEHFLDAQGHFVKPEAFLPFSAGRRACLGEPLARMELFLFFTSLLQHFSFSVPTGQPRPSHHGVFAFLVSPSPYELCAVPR
Chain of Cytochrome P450 2C19 (Homo sapiens) (P33261 whole entry, looked up): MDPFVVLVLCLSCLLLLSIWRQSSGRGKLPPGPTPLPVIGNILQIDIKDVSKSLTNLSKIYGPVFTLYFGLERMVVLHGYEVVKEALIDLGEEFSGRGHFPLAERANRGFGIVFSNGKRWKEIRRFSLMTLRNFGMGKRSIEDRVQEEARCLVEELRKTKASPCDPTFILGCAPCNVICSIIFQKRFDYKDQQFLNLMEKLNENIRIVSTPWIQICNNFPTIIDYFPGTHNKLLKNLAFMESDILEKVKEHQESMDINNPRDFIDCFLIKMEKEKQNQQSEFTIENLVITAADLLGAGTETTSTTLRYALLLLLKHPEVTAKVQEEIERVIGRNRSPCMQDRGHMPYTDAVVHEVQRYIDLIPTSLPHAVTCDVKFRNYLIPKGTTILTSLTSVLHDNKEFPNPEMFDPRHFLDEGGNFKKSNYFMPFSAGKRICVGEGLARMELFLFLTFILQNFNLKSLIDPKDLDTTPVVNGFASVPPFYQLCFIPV

For `CC(C)NC(=O)N1CCCC2(CCN(C(=O)c3csnn3)CC2)C1`, the Potency is > 11.4 µM in assay [1] and > 46 µM in assay [6]. The activity change, negative = inhibition in assay [2] was 3.46%; in assay [4] it was -7.86%. Besides, the Potency result in assay [3], in [7], in assay [8] and in assay [9] was “inactive” throughout. The activity, negative = inhibition in assay [5] is 2.78%. For the same compound, the result in [10] was inactive.
On to `COc1ccc(C(=O)N2CCC[C@@]3(CCN(C(=O)Nc4cccc(C#N)c4)C3)C2)cc1`, for which the Potency in [1] is > 11.4 µM; in assay [6], > 46 µM; in assay [11] it was 7.94 µM (active). For the same compound, the activity change, negative = inhibition in assay [2] is -11.5%; in assay [4] it was 16.6%. Further, the Potency result in [3], in assay [7], in assay [8] and in assay [9] was “inactive” in each case. Besides, the activity, negative = inhibition in [5] was 1.52%. In addition, the result in assay [10] was inactive.
For the compound `N#Cc1cccc(NC(=O)N2CC[C@@]3(CCCN(C(=O)c4cc(C(F)(F)F)cc(C(F)(F)F)c4)C3)C2)c1`, the Potency was > 11.4 µM in [1] and > 46 µM in assay [6]. The activity change, negative = inhibition in assay [2] was 3.48%; in assay [4] it was 5.16%. In addition, the Potency result in [3], in [7], in assay [8], in [11], in assay [12] and in assay [13] was “inactive” in each case. In addition, in [5], the activity, negative = inhibition is -10.2%. The result in assay [10] was inactive.
With `O=C(Nc1cccc(F)c1)N1CC[C@@]2(CCCN(S(=O)(=O)c3ccccc3)C2)C1`, the figures for the Potency in assay [1], in assay [3] and in [6] were > 11.4 µM, 15.8 µM (active) and > 46 µM, respectively. For the same compound, the values for the activity change, negative = inhibition in assay [2] and in [4] were -21% and 7.62%, respectively. In assay [5], the activity, negative = inhibition was -7.95%. In addition, the Potency result in assay [7], in assay [8] and in [9] was “inactive” throughout. In addition, in assay [10], the outcome was inactive.
As for `O=C(Nc1ccccc1)N1CCC2(CC1)CCN(C(=O)c1cccc(F)c1)CC2`, the Potency in [1] is > 11.4 µM; in assay [3], 10 µM (active); in [6], > 46 µM; in assay [9] it was 12.6 µM (active). Further, the values for the activity change, negative = inhibition in assay [2] and in assay [4] were 2.8% and 14.6%, respectively. Besides, in assay [5], the activity, negative = inhibition is -12.9%. For the same compound, the Potency result in assay [7], in assay [8] and in assay [11] was “inactive” each time. Further, in assay [14], the activation was -13.7%. Besides, the result in [10] was inactive.
In the case of `O=C(c1cccc(F)c1)N1CCC2(CC1)CCN(c1ccc(-c3ccccc3)cc1)CC2`, the Potency was > 11.4 µM in assay [1], > 46 µM in assay [6] and 12.6 µM (active) in assay [9]. Besides, the activity change, negative = inhibition in assay [2] was 4.61%; in [4] it was 0.978%. Moreover, the Potency entry in assay [3], in assay [7], in assay [8] and in assay [11] was “inactive” throughout. Further, the activity, negative = inhibition in assay [5] was -7.26%. For the same compound, the result in assay [10] was inactive.
